Data from paper PMC4336329 (PLoS ONE, 2015).
Out of some 310,000 compounds screened, about 2,200 (0.71%) showed an effect of 50% or more. The effect is printed as a negative number. Many of the other results were omitted from the sample, so strong results are more common in it than they were.

Biological target: human ether-à-go-go-related gene (hERG) potassium channel (human, UniProt Q12809)
Assay: primary screen, population patch clamp on CHO cells stably expressing hERG; higher = less effect of the substance

Sequence of human ether-à-go-go-related gene (hERG) potassium channel (Q12809 whole entry, looked up): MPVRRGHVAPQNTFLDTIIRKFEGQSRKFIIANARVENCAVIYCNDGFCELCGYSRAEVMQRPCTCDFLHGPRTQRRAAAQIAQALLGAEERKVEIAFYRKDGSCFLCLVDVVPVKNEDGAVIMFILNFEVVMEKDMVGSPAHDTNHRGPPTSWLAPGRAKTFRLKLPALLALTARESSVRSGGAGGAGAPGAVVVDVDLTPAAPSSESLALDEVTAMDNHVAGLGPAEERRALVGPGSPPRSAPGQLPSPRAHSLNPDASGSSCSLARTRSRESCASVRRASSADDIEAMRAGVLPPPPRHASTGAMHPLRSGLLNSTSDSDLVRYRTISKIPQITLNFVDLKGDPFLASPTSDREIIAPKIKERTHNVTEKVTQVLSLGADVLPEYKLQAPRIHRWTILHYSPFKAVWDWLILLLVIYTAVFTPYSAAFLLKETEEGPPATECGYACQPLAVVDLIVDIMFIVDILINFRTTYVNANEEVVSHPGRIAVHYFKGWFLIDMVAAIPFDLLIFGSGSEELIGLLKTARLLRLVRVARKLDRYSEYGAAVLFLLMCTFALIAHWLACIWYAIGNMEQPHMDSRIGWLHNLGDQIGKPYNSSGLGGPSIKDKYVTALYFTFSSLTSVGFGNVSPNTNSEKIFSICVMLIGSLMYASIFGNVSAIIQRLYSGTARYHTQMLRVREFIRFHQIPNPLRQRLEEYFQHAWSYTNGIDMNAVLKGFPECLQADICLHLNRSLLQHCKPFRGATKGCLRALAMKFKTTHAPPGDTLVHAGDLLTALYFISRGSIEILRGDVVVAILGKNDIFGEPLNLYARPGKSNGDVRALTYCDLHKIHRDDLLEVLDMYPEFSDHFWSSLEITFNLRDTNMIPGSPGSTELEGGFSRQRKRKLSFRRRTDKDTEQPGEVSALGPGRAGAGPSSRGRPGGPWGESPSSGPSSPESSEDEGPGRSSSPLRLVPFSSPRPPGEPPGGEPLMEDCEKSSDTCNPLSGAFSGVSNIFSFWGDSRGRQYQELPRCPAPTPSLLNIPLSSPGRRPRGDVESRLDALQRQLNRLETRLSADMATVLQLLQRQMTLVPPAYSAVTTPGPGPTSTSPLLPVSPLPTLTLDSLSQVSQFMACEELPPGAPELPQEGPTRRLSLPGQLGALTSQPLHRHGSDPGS

Row | Structure (SMILES) | hERG current change (%, negative = inhibition) at 1uM
1 | CCOC(=O)C1(Cc2cccc(OC)c2)CCN(Cc2cccn2-c2ccccn2)CC1 | -79.4%
2 | O=C(CNCCCO)Nc1cc(C(F)(F)F)cc(NC(=O)CNCCCO)c1Cl | 9.02%
3 | CCCN1Cc2cccc(C(N)=O)c2C1=O | 3.15%
4 | Cc1cccc(NC(=O)CNC(=O)COc2ccc(C(=O)c3ccc(F)cc3)cc2)c1C | 1.92%
5 | O=C(CSc1cccc2cccc(Cl)c12)NC1=NCCS1 | 2.37%
6 | Cn1ccnc1SCC(=O)Nc1cc(C(F)(F)F)ccc1N1CCOCC1 | -0.591%
7 | COc1ccc2c(CCNC(=O)c3ccc([N+](=O)[O-])cc3)c[nH]c2c1 | 12.8%
8 | CCOc1ccc(NS(=O)(=O)c2ccc(SC)cc2)cc1 | 0.548%
9 | O=C(c1ccc(Cl)s1)N1CCCC1 | 6.35%
10 | COc1ccc(S(=O)(=O)N2CCN(C)CC2)c2ccccc12 | 9.59%
11 | CC(=O)N1CCC(O)(c2cccc(C(F)(F)F)c2)CC1 | 8.78%
12 | CCn1ccnc1CN1CCN(CC=C(C)C)C(CCO)C1 (stereo not shown) | 9.77%
13 | COC(=O)c1ccc(CN2CCCC(C(=O)c3ccccc3OC)C2)cc1 (stereo not shown) | -6.6%
14 | CCN(CC)C(=O)CC(c1ccc2c(c1)OCO2)c1c(O)cc(OC)cc1OC (stereo not shown) | 5.47%
15 | Cc1nc(N)nc(SCc2ccc([N+](=O)[O-])cc2)c1N | -70.8%
16 | NC(=O)c1ccccc1NC(=S)NC(=O)CCc1ccccc1 | 6.72%
17 | O=C(C[n+]1cccc(CNC(=O)c2ccc(OC(F)F)cc2)c1)c1ccccc1.[Cl-] | 2.3%
18 | CCC(=O)N1CCN(c2ccccc2NC(=O)Cc2ccc(Cl)cc2)CC1 | -41.5%
19 | CCN(CC(=O)NCc1ccc(F)cc1)C(=O)CN1CCN(c2cc(Cl)ccc2C)CC1 | -68.2%
20 | Cc1cccn2c(=O)c3cc(C(=O)NC4CCCC4)c(=N)n(C4CCCC4)c3nc12 | -87%
21 | COc1ccc(NC(=O)Nc2cccc(OC)c2)cc1 | -2.63%
22 | O=C(Nc1ccnn1C1CCN(C/C=C/c2ccccc2)CC1)c1cccc(F)c1 | -58.5%

Row | Structure (SMILES) | hERG current change (%, negative = inhibition) at 1uM
23 | Cc1ccccc1CC1(CO)CCCN(C(=O)c2cc(Cl)ccc2F)C1 (stereo not shown) | 14.5%
24 | Cc1ccc(-c2nn(-c3ccccc3)cc2C(=O)NCC2CCCO2)cc1 (stereo not shown) | 1.49%
25 | Cc1ccc2c(c1)N(C(=O)CCC(=O)NCCCN1CCOCC1)CCO2 | 13.9%
26 | NS(=O)(=O)c1ccc(CCNC(=O)CN2CCN(Cc3cccc4ccccc34)CC2)cc1 | 8.33%
27 | O=C(Cc1ccccc1)N1CCN(C/C=C/c2ccccc2)CC1 | -6.02%
28 | c1ccc(-c2nnc3sc(-c4csc5c4CCCC5)nn23)cc1 | 4.3%
29 | O=C(CSc1ccc(Cl)cc1)Nc1nnc(-c2ccco2)o1 | -1.41%
30 | NC(=O)C1CCCN(CC(O)COCc2ccc(Cl)cc2)C1.O=C(O)C(=O)O (stereo not shown) | 11.5%
31 | CSc1ccc(CN2CCN(Cc3ccc([N+](=O)[O-])cc3)CC2)cc1.O=C(O)C(=O)O | -70.5%
32 | CS(=O)(=O)N(Cc1cccc(CN(C(C(=O)O)c2ccccc2)S(C)(=O)=O)c1)C(C(=O)O)c1ccccc1 (stereo not shown) | 16.9%
33 | COc1ccccc1C1c2ccc3ccccc3c2Oc2ncn(CCN(C)C)c(=N)c21 (stereo not shown) | -7%
34 | CC(C(=O)N1CCc2ccccc21)N1CCN(Cc2ccccc2)CC1 (stereo not shown) | 4.18%
35 | CC(C)(C)c1cc(C(=O)NN)n(Cc2ccc(Cl)cc2Cl)n1 | 16.3%
36 | CCCCCC(=O)Nc1cc(N(C)C)nc2ccccc12 | -77.9%
37 | COC(=O)C1=C(O)C(C(=O)OC)C(c2ccc(C)cc2)C(C#N)(C#N)C1c1ccc(C)cc1 (stereo not shown) | 6.75%
38 | O=C(C1CCCN1S(=O)(=O)c1cccc2nsnc12)N1CCN(c2ccc(F)cc2)CC1 (stereo not shown) | -54.1%
39 | Cc1ccc(C(=O)N/C(=C\c2ccco2)C(=O)NCCN2CCOCC2)cc1 | 5.85%
40 | CCOc1ccc(N2CC(=O)N/C2=N\c2nc(C)cc(C)n2)cc1 | -2.01%
41 | Cc1ccc(OCC(=O)NNC(=O)CSc2nnc(-c3ccc(C)cc3)n2C)cc1 | 7.24%
42 | O=c1c(C=NCCN2CCNCC2)c(-c2ccccc2)[nH]n1-c1ccc([N+](=O)[O-])cc1 | -31%
43 | COCCNC(=O)c1cccc(OC2CCN(Cc3ccc(C(=O)OC)cc3)CC2)c1 | 6.44%
44 | COc1ccc(Cn2nnnc2C(c2ccc(F)cc2)N2CCN(C3CCCC3)CC2)cc1 (stereo not shown) | -15%

Row | Structure (SMILES) | hERG current change (%, negative = inhibition) at 1uM
45 | O=C(OCc1cc(=O)n2c(n1)sc1ccccc12)c1ccc(O)cc1O | 7.81%
46 | CCCOC(=O)CCCN1C(=O)/C(=C2\SC(=S)N(CCCC(=O)OCCC)C2=O)SC1=S | 16%
47 | Cc1cc(Cl)c2oc(C(=O)N3CCN(C(=O)c4ccco4)CC3)c(C)c2c1 | 7.14%
48 | C1CCN(c2nc(N3CCCCC3)nc(N3CCNCC3)n2)CC1 | 2.68%
49 | O=C(c1cccc([N+](=O)[O-])c1)N1CCN(C(=O)c2ccco2)CC1 | 0.101%
50 | CCN(CC)c1ccc(NC(=O)CN2CCN(CC(=O)Nc3ccccc3OC)CC2)cc1 | -0.407%
51 | C/C(=N\N1CCN(c2ccc(Cl)cc2)CC1)c1cccs1 | 4.52%
52 | COc1ccc(CNC(=O)c2ccccc2C(=O)O)cc1 | 0.458%
53 | OCC1(CCc2ccccc2)CCCN(CCCc2ccccc2)C1 (stereo not shown) | -57.6%
54 | O=C(CSc1nnc(-c2ccc(Cl)cc2)n1Cc1ccco1)NCc1ccc2c(c1)OCO2 | -51.6%
55 | CC(=O)Nc1ccc(CN2CCC(Oc3ccc(C(=O)N4CCCC4)cc3)CC2)cc1 | -6.27%
56 | CC1CN(C(=O)CCC(=O)NCc2ccccc2)c2cc(Cl)ccc2O1 (stereo not shown) | 0.521%
57 | CC(OC(=O)CCC(=O)c1ccccc1)C(=O)Nc1ccc(F)cc1 (stereo not shown) | -299%
58 | CCS(=O)(=O)NC(C)c1nnc2n1-c1ccc(Br)cc1C(c1ccccc1Cl)=NC2 (stereo not shown) | -4.22%
59 | Cc1ccc(Cl)c(OCC(=O)NC2CCN(Cc3ccccc3)CC2)c1 | -93.9%
60 | Cc1cc(C)c(S(C)(=O)=O)c(S(=O)c2ccc(Cl)cc2)n1 (stereo not shown) | 3.19%
61 | CNC(=O)c1cc2c(=O)n3cccc(C)c3nc2n(C(C)C)c1=N | -82.3%
62 | COc1ccc(CC(=O)Oc2cc(C)[nH]c(=O)c2[N+](=O)[O-])cc1 | 4.19%
63 | Cc1ccc(S(=O)(=O)Cn2nnnc2C(CC(C)C)N2CCN(C(=O)c3ccco3)CC2)cc1.Cl (stereo not shown) | 7.63%
64 | Cc1nn(Cc2noc(C(=O)NCc3ccc4c(c3)OCO4)n2)c(C)c1Br | 1.08%
65 | CC(C)S(=O)(=O)N1CCN(c2ccnc3cc(Cl)ccc23)CC1 | -55.2%
66 | CCCn1ncc(CN2CCC(C(=O)Nc3cccc(-c4cccc(F)c4)c3)CC2)c1C | -60.6%

Row | Structure (SMILES) | hERG current change (%, negative = inhibition) at 1uM
67 | CCOC(=O)c1c(N)sc2c1CCCC2 | 15.1%
68 | OC(COc1ccc(Cl)cc1)CN1CCN(c2ccccn2)CC1 (stereo not shown) | -37.7%
69 | Cc1ccc2nc(NC(=O)C3CCCN(S(=O)(=O)c4cccnc4)C3)sc2c1 (stereo not shown) | 7.66%
70 | COc1ccc(C2C(C(=O)N3CCN(c4ccccn4)CC3)CCC(=O)N2c2ccc(OC)cc2)cc1 (stereo not shown) | -0.548%
71 | CCOc1ccc(NC(=O)CN2CCN(CC(=O)Nc3ccc(F)c(F)c3)CC2)cc1 | -87.9%
72 | N=c1c(C(=O)NCCN2CCOCC2)cc2c(=O)n3ccccc3nc2n1Cc1ccc(F)cc1 | -19.2%
73 | O=C(N/C(=C\c1ccccc1)C(=O)N1CCOCC1)c1cccc(Br)c1 | 18.8%
74 | CCCCCCn1cc(C(=O)O)c(=O)c2cc(F)c(N3CCCCC3)cc21 | 14%
75 | Cc1ccc(S(=O)(=O)N(C)N=O)cc1 | 19.1%
76 | Cc1ccc(S(=O)(=O)N2CCN(CC(=O)NC3CCCc4ccccc43)CC2)cc1C.O=C(O)C(=O)O (stereo not shown) | 1.77%
77 | COC(=O)c1ccc(CN2CCC(Oc3ccc(C(=O)N4CCCCC4)cc3)CC2)cc1 | -11.3%
78 | Cc1ccccc1C(=O)Nc1ccnc(-c2ccncc2)n1 | 14.1%
79 | CCCCn1c(=O)c(-c2ccccc2)c(O)c2ccccc21 | 16.3%
80 | COc1ccc(C2CC(=O)C=C(NCc3ccc4c(c3)OCO4)C2)cc1 (stereo not shown) | -32.6%
81 | CCOc1ccc(CN2CCN(Cc3ccon3)CC2CCO)cc1 (stereo not shown) | -33.5%
82 | COc1cccc(NC(=O)Nc2cccc(C(=O)O)c2)c1 | 16.4%
83 | CC1CC(c2ccccc2)n2nc(NC(=O)CCc3ccccc3)nc2N1 (stereo not shown) | -1.41%
84 | CN(C)S(=O)(=O)N1CCN(c2ccnc3cc(Cl)ccc23)CC1 | -65.6%
85 | CCCOc1ccc(NC(=O)CC2C(=O)N(c3ccc(OCC)cc3)C(=S)N2C2CC2)cc1 (stereo not shown) | -3.7%
86 | COc1ccc(C(=O)N2CCN(C3CCN(Cc4ccccc4)CC3)CC2)cc1OC | -14.5%
87 | CCOc1ccc(CN(C)C(C)C(=O)NCc2ccccc2)cc1 (stereo not shown) | -21.7%
88 | O=C(COc1ccccc1Cl)N1CCCC(N2CCN(c3ccc(F)cc3)CC2)C1 (stereo not shown) | -19.5%
